Source: PubChem
Compounds with a hit are over-represented: about 1.1% of the library has one in this group of screens.
TrxR1 substrate: substrates of rat thioredoxin reductase 1; O89049; purified TrxR1 substrate turnover, NADPH consumption readout; Potency, µM (doses to about 114 µM), for inactives: at the highest dose activity change, negative = substrate turnover; 390,000 tested, 0.01% active; AID 588456; also: nearly all actives have a fitted effect of over 50% in size
Target sequence (O89049 whole entry, looked up): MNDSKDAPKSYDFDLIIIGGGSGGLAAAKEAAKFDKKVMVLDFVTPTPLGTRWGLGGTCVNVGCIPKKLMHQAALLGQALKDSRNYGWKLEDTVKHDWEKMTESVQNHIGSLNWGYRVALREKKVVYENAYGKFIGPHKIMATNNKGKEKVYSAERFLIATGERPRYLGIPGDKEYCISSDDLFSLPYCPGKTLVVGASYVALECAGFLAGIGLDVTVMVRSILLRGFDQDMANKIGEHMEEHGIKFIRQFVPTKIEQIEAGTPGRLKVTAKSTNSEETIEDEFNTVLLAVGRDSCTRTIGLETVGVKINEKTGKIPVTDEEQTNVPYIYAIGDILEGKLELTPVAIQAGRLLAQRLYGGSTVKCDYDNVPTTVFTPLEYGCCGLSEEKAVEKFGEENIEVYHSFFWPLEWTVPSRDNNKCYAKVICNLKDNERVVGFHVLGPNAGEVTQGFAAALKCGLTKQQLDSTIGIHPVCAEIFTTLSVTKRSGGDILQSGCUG
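Rat TrxR1, dispensed at 90 nM, was prereduced with 400 uM NADPH (final) for 5 min at ~22 deg C, then incubated with compound 15 min before 400 uM selenite. A first-read NADPH fluorescence drop versus no-compound background flagged substrates.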
Eya2 inh: blocks the phosphatase activity of human Eya2. Potency, µM (highest dose often 76.9 µM), for the others: top-dose activity, negative = inhibition, most hits filed as inhibitors. 330,000 tested, 0.006% active. O00167. recombinant Eya2, OMFP fluorescence dephosphorylation (OMFP is methylfluorescein phosphate). AID 488837
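Eya2 (0.2 uM) preincubated 10 min at ambient with compound, then OMFP substrate added at 50 uM; 10 min reaction in 50 mM HEPES pH 7.5, 50 mM NaCl, 5 uM MgCl2, 0.05% BSA, 1 mM DTT. Fluorescence read at Ex 485/Em 525 nm.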
RGS4 inh: human RGS4 inhibition; P49798; Transcreener GDP fluorescence polarization, RGS4-accelerated GTP hydrolysis; Potency, µM (top dose mostly 114 µM), for the others: at the highest dose activity change, negative = inhibition, hits mostly inhibitors; 390,000 tested, 0.039% active; AID 504845; also: nearly all actives have a fitted effect of over 75% in size
Target sequence (P49798 whole entry, looked up): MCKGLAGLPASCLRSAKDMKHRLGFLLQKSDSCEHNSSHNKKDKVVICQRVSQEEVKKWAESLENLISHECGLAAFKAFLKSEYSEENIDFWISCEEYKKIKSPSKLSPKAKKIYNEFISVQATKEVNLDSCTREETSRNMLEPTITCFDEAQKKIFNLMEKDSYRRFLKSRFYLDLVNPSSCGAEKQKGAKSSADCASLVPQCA
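MLSMR compounds (23 nl, pin-transferred) preincubated 10 min at room temperature with a 500nM (2x) first reagent, then RGS4 at 900nM (2x) plus Transcreener GDP mix added; fluorescence polarization (620/688 nm) read before and after 90 min at 30 °C.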
mIDH1 inhibitor: inhibitors of human mutant IDH1 R132H | O75874 | Potency, µM (series often up to 76.6 µM), for inactives: at the top dose activity change, negative = inhibition, usual class: inhibitors | IDH1-R132H enzyme, NADPH consumption, diaphorase/resazurin fluorescence | 390,000 tested, 0.093% active; also: nearly all actives have a fitted effect of over 65% in size
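IDH1-R132H (0.5 ug/mL dispensed) in pH 7.5 Tris buffer was preincubated 30 min with compound, then given a substrate mix of 0.016 mM NADPH and 2 mM alpha-KG for 80 min at room temperature; remaining NADPH was read by diaphorase/resazurin fluorescence.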
rTrxR1 inhibitor: rat TrxR1 inhibition | O89049 | recombinant rTrxR1, NADPH fluorescence consumption, selenite substrate | Potency, µM (highest dose often 114 µM), for inactives: at the top dose activity change, negative = inhibition, usual class: inhibitors | 390,000 tested, 1% active; also: nearly all actives have a fitted effect of over 65% in size
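Rat TrxR1 (90 nM in the dispensed reagent) was pre-reduced with 400 uM NADPH for 5 min at room temperature, then incubated with compound for 15 min. After 400 uM selenite was added, NADPH fluorescence (Ex 340/Em 450 nm) was followed for 8 min.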
An asterisk follows results filed as active; i = inactive; ? = inconclusive; / = not tested or not shown; ! = not active in a repeat; [ ] = dose if it differs, or a comment. Calls follow the shape of the dose curve; as a rule, active = well fitted curve in the direction sought with a large enough effect; inconclusive = small, poorly fitted or top-dose-only effect, or another doubt; inactive = no such curve, though single readings can be large; an effect the other way counts as inactive or inconclusive. % is scaled to controls: 0 for no effect and ±100 for the full control effect; potency is read from the fitted curve at half-maximal effect.

SMILES	TrxR1 substrate	Eya2 inh	RGS4 inh	mIDH1 inhibitor	rTrxR1 inhibitor
C[C@H]1C(=O)N(C)CCN1C(=O)c1cccc(OC2CCN(CC(C)(C)C)CC2)c1	1.2%	4.6%	28.7%	3.3%	6.8%
Cc1ccccc1N1CCN(C2CCCN(C(=O)c3cc(C(C)C)[nH]n3)C2)CC1 (stereo unspecified)	1.1%	1.7%	-26.0%	10.7%	6.8%
Cc1ccc2nc(CN3CCN(S(=O)(=O)c4ccc(C(C)C)cc4)CC3)oc2c1	-3.1%[57.1 µM]	/	-1.8%	13.1%	8.1%[57.1 µM]
OCC1O[C@H]([S-])[C@H](O)[C@@H](O)[C@@H]1O.[Au+] (stereo partly specified)	12.8%[57.1 µM]	-3.2%	0.597µM*	/	0.251µM*
O=C(CCS(=O)(=O)c1ccccc1)N1CCCc2ccccc21	-0.1%	10.8%	-4.0%	-2.1%	70.8µM*
CCOCCCNC(=S)N1CCN(C(=O)C(=O)Nc2ccc(C(=O)OC)cc2)CC1	-7.3%	-21.6%	-1.4%	-9.2%	-10.0%
O=C/C=C/c1c(-c2ccccc2)cc2oc3ccccc3cc1-2	-5.0%	11.5%	?	0.0%	44.7µM*
COc1ccc(C(Nc2ccccn2)c2oc(CO)cc(=O)c2O)cc1 (stereo unspecified)	6.1%	3.7%	?	3.4%	8.91µM*
COC(=O)c1c(S(C)(=O)=O)nc(-c2ccccc2)[nH]c1=O	-0.6%	5.1%	18.0%	5.9%	39.8µM*
Cn1c(NCCO)nc2c(c1=O)C1(CCCCC1)Cc1ccccc1-2	80.4%	-11.2%	8.0%	-2.2%	-14.2%
Nc1ccc(S(=O)(=O)c2cc(O)c3ccccc3c2O)cc1	-9.8%	/	?	13.0%	2.82µM*
Cc1[nH]c(-c2ccco2)nc1C(=O)O	3.9%	0.3%	-8.5%	-1.1%	17.8µM*
Cc1cc(S(=O)(=O)NCC(c2ccco2)S(=O)(=O)c2ccccc2)ccc1F (stereo unspecified)	0.4%[57.1 µM]	/	16.7%	-15.6%	11.4%[57.1 µM]
O=C(CCCc1ccccc1)NCCc1ccccc1	-3.7%	6.2%	-7.0%	-3.4%	16.3%
Oc1c(C(Nc2ccccn2)c2cccnc2)cc(Cl)c2cccnc12 (stereo unspecified)	-7.5%	7.7%	-31.7%	-2.1%	12.6µM*
CC(C)C1Nc2ccc(C(=O)O)cc2C2C=CCC21 (stereo unspecified)	9.8%[57.1 µM]	6.9%	?	-0.1%	?
CC(=O)Nc1nc(-c2ccccc2)nc(-c2ccccc2OC(C)=O)n1	2.0%	16.3%	1.3%	0.1%	-3.7%
Cc1ccc(C)c(S(=O)(=O)N2CCN(C(=O)/C=C/c3ccco3)CC2)c1	2.3%	-12.9%	?	-7.5%	7.94µM*
COC(=O)c1ccc(NC(=O)c2cccc(N3C(=O)C4C5C=CC(C6CC56)C4C3=O)c2)cc1 (stereo unspecified)	10.7%	2.9%	-17.6%	-1.5%	14.2%
CCCOc1ccc(C(=O)CCN2CCN(C(=O)OCC)CC2)cc1	3.6%[57.1 µM]	6.8%	?	0.3%	8.91µM*
Cc1nn(-c2ccccn2)c2c1C(=O)C(Br)CC2 (stereo unspecified)	-5.7%	2.2%	?	17.1%	12.6µM*
O=C(CCN1CCOCC1)c1ccc(Br)cc1	11.8%[57.1 µM]	3.5%	-77.9%	0.9%	0.447µM*
O=C1OC(Nc2nc3ccccc3s2)c2ccccc21 (stereo unspecified)	-7.8%	-11.0%	-38.5%	1.7%	-23.8%
CC(=O)Nc1cc2c3ccccc3n(C)c2cc1[N+](=O)[O-]	11.9%	/	4.9%	15.1%	29.1%
O=S(=O)(NCC(c1cccs1)S(=O)(=O)c1ccccc1)c1ccc(F)cc1 (stereo unspecified)	-14.6%[57.1 µM]	/	-38.6%	13.0%	12.6µM*
SMILES	TrxR1 substrate	Eya2 inh	RGS4 inh	mIDH1 inhibitor	rTrxR1 inhibitor
O=C(CCC(=O)N1CCCc2ccccc21)N1CCN(S(=O)(=O)c2ccccc2)CC1	13.1%[57.1 µM]	12.9%	-14.5%	0.5%	12.6%[57.1 µM]
CC(Oc1ccccc1F)C(=O)NC1CCS(=O)(=O)C1 (stereo unspecified)	1.6%	5.9%	8.2%	-6.7%	19.0%
CCC1Sc2ccc(S(=O)(=O)CCC(=O)NCc3ccc(C)o3)cc2NC1=O (stereo unspecified)	-2.7%	6.6%	-16.3%	5.4%	50.1µM*
Cc1csc(NC(=O)c2ccc(N3CCCC3=O)cc2)n1	-3.7%	-2.4%	24.0%[56.9 µM]	6.4%	19.1%
COc1ccc(C(=O)OCCN2CCCCC2)cc1	-2.1%	-12.7%	4.0%	0.0%	-1.7%
O=C(COC(=O)/C=C/c1ccco1)Nc1cc(S(=O)(=O)N2CCOCC2)ccc1Cl	-6.6%	8.6%	-21.2%	-0.3%	35.5µM*
CCC1Sc2ccc(S(=O)(=O)CCC(=O)Nc3ccccc3Cl)cc2NC1=O (stereo unspecified)	7.6%[57.1 µM]	5.4%	-1.9%[56.9 µM]	-7.3%	12.3%[57.1 µM]
Cc1ccc(NC2CCCN(C(=O)c3cc(C(C)C)[nH]n3)C2)cc1C (stereo unspecified)	6.2%	-7.4%	-30.2%	-0.3%	-18.3%
O=c1cc(CO)oc(C(Nc2ccccn2)c2ccc(F)cc2)c1O (stereo unspecified)	-3.0%	-3.5%	-51.0%[56.9 µM]	18.1%	8.91µM*
COc1ccc(NC(=O)c2noc3c2CCC3)cc1	-3.7%[57.1 µM]	2.2%	-6.5%	3.7%	-24.5%[57.1 µM]
O=C(COC(=O)c1ccco1)NCc1ccc(Cl)cc1Cl	-1.2%	-7.3%	16.8%	0.7%	79.4µM*
COc1ccccc1NC(=O)c1ccc(-c2ccccc2[N+](=O)[O-])o1	-9.2%	?	?	2.5%	15.6%[57.1 µM]
C=CC[n+]1cccc2cccc(O)c21	-0.1%	/	/	/	14.2%
Cc1cc(=O)oc2cc(O)ccc12	i	/	-5.9%	5.1%	50.1µM*
O=C1NC(=O)C(c2ccccc2[N+](=O)[O-])=C1Nc1ccc(O)c(Cl)c1	-2.6%[57.1 µM]	8.5%	11.9µM*!	15.7%	2.67µM*!
O=[N+]([O-])c1ccc(N2CCN(c3ccccc3)CC2)cc1	3.0%	-1.3%	-18.4%	6.5%	20.8%
Nc1ccc(-c2cc3ccccc3oc2=O)cc1	4.8%[57.1 µM]	-2.9%	9.2%	4.3%	14.1%[57.1 µM]
O=c1c2ccccc2nc2n1CCCCC2	2.1%[57.1 µM]	13.5%	-14.6%	8.9%	5.2%[57.1 µM]
CCCC1Nc2ccc(C(=O)O)cc2C2C=CCC12 (stereo unspecified)	-6.0%	1.7%	?	2.8%	50.1µM*
C=Cc1c(C)c2cc3[nH]c(cc4nc(cc5nc(cc1[nH]2)C(C)=C5CCC(=O)O)C(CCC(=O)O)=C4C)c(C)c3C=C	11.2%[57.1 µM]	-13.5%	9.47µM*!	?	5.32µM*!
Cc1cc(N2CCCC2)nc2ccc(NC(=S)NC(C)C)cc12	33.4%	-21.1%	-13.1%[11.4 µM]	4.0%	7.94µM*
CCOc1ccccc1NC(=O)c1nc(S(=O)(=O)Cc2cccc(C)c2)ncc1Cl	-9.4%	-7.8%	-38.0%	-15.4%	7.08µM*
COC(=O)C1=C(C)N(Cc2ccccc2)C(=O)/C1=C\c1ccco1	11.5%	-1.3%	-51.2%	0.0%	50.1µM*
O=C(CCN1CCC(c2cccs2)=N1)c1cccs1	-0.5%	0.6%	-31.6%	8.5%	22.4µM*
Cc1cc(-c2ccc(C(=O)O)s2)cnc1N	849.4%	5.3%	26.7%	2.3%	20µM*
